Laboratory results taken from PubChem BioAssay (NCI).
About 83,000 compounds went through this panel and 20% of them were active in at least one assay; those are over-represented in the sample as a whole.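 48-hour exposure, single concentration, 96-well plates; percent growth endpoint where 0 means no net growth. Active: below 10.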 Values without a mark were called inactive. The source made the active and inactive calls.

Legend:
Experiment in all cases: NCI-60 one-dose screen, 48 h (100 = growth as untreated, 0 = no growth, -100 = all killed)
[1] = tested on: SR leukemia; settings: 10 µM
[2] = tested on: RPMI-8226 leukemia; settings: 10 µM
[3] = tested on: OVCAR-8 ovarian; settings: 10 µM
[4] = tested on: OVCAR-5 ovarian; settings: 10 µM
[5] = tested on: OVCAR-4 ovarian; settings: 10 µM
[6] = tested on: SK-OV-3 ovarian; settings: 10 µM
[7] = tested on: IGROV1 ovarian; settings: 10 µM
[8] = tested on: OVCAR-3 ovarian; settings: 10 µM
[9] = tested on: HS 578T breast; settings: 10 µM
[10] = tested on: NCI/ADR-RES ovarian; settings: 10 µM
[11] = tested on: T-47D breast; settings: 10 µM
[12] = tested on: BT-549 breast; settings: 10 µM
[13] = tested on: MDA-MB-435 melanoma; settings: 10 µM
[14] = tested on: SW-620 colon; settings: 10 µM
[15] = tested on: MCF7 breast; settings: 10 µM unless noted
[16] = tested on: HCT-116 colon; settings: 10 µM
[17] = tested on: HCC-2998 colon; settings: 10 µM
[18] = tested on: KM12 colon; settings: 10 µM

Row | SMILES | growth [1] | growth [2] [%] | growth [3] [%] | growth [4] [%] | growth [5] [%] | growth [6] [%] | growth [7] | growth [8] | growth [9] [%] | growth [10] | growth [11] [%] | growth [12] | growth [13] | growth [14] [%] | growth [15] | growth [16] | growth [17] | growth [18]
1 | CCO/C=C1\SC(=S)N(c2cccc(C)c2)C1=O | 87.9% | 92.4 | 101 | 106 | 100 | 88.7 | 107% | 104% | 103 | 109% | 93.2 | 114% | 103% | 103 | 90.5% | 109% | 106% | 103%
2 | O=[N+]([O-])c1ccc(O)c(S(=O)(=O)O)c1 | 98% | 105 | 94.4 | 93.2 | 108 | 110 | 130% | 109% | 103 | 109% | 96.5 | 128% | 109% | 104 | 102% | 101% | 112% | 111%
3 | CN(C)c1ccc(S(=O)(=O)O)cc1 | 92.9% | 95.6 | 101 | 93 | 106 | 89 | 118% | 109% | 114 | 104% | 87.6 | 98.6% | 110% | 111 | 99.8% | 96% | 103% | 104%
4 | COC(=O)Nc1nc2ccc(C(=O)c3cccs3)cc2[nH]1 | -4.93% (active) | 28.7 | 13.1 | 42.4 | 36.3 | 13.3 | 39.1% | -7.19% (active) | 20.9 | -20.4% (active) | 91.1 | 26.3% | -47.6% (active) | 24.8 | 14.6% | 11.7% | 12.1% | 7.54% (active)
5 | COc1cc([C@@H]2c3cc4c(cc3[C@H](O)[C@H]3COC(=O)[C@H]23)OCO4)cc(OC)c1OC | -1.68% (active) | 29.7 | 12.9 | 40 | 26.9 | 24.4 | 31.6% | -42.8% (active) | 26.9 | 4.7% (active) | 65.5 | 7.33% (active) | -30.3% (active) | 24.5 | 5.76% (active) | 2.8% (active) | -4.87% (active) | -4.78% (active)
6 | N#Cc1ccc(NC(=O)Nc2cccc(C#N)c2)cc1 | 72.2% | 30.9 | 83.6 | 116 | 91.2 | 115 | 78% | 105% | 99.1 | 90.1% | 66.9 | 108% | 78.8% | 95.8 | 82.8% | 82.5% | 95.1% | 102%
7 | Cc1ccc(Cl)cc1NC(=O)N(C)CCO | 113% | 97.4 | 112 | 111 | 136 | 114 | 93% | 130% | 236 | 112% | 104 | 116% | 117% | 137 | 88.7% | 112% | 104% | 120%
8 | O=C(Nc1cc(-c2ccccc2)[nH]n1)c1ccc(Cl)cc1 | 47.7% | 36.6 | 84.3 | 80.7 | 71 | 62.7 | 3.1% (active) | 80.5% | 80.6 | 85% | 74.1 | 83.5% | 86.4% | 86.1 | 87.6% | 72.3% | 100% | 48.6%
9 | O=C(O)c1ccnc(Br)c1 | 109% | 115 | 103 | 107 | 107 | 101 | 117% | 112% | 107 | 111% | 96.9 | 105% | 104% | 103 | 91.7% | 103% | 107% | 103%
